Reference: PubChem BioAssay (NCATS)
Results filed as inconclusive are left out. Entries that show only a call come without a potency. The source made the active and inactive calls. The call rests on the fitted dose curve; in most records, active means well fitted inhibition curve with a large enough effect; inconclusive means small, poorly fitted or top-dose-only effect; inactive means flat fitted curve, though single readings scatter.

Legend:
Assay in all cases: qHTS profiling for inhibitors of Plasmodium falciparum proliferation (AID 504749); further: nearly all actives have a fitted effect of over 60% in size
Conditions in all cases: P. falciparum in erythrocytes, SYBR Green DNA, 72 h; series mostly up to 28.7 µM
CP269 = test system: CP269
In short: (§1)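 Three-day growth assay of blood-stage parasites in erythrocytes (0.3% parasitemia, 2.5% hematocrit) at 37 C, 5% CO2, quantified by SYBR Green DNA staining after overnight detergent lysis.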

CP286 = test system: CP286
In short: as §1

CP291 = test system: CP291
In short: as §1

CP297 = test system: CP297
In short: as §1

CP305 = test system: CP305
In short: as §1

CP315 = test system: CP315
In short: as §1

CP325 = test system: CP325
In short: as §1

CP329 = test system: CP329
In short: as §1

CP335 = test system: CP335
In short: as §1

DFO2036 = test system: DFO2036
In short: as §1

DIV30 = test system: DIV30
In short: as §1

FAB9 = test system: FAB9
In short: as §1

JCK = test system: JCK
In short: as §1

DIV14 = test system: DIV14
In short: as §1

DIV17 = test system: DIV17
In short: as §1

Dd2 = test system: Dd2
In short: as §1

GB4 = test system: GB4
In short: as §1

ICS = test system: ICS
In short: as §1

ECU = test system: ECU
In short: as §1

HB3 = test system: HB3
In short: as §1
Potency means the concentration at half of the fitted maximal effect.

| Structure (SMILES) | Potency (CP269) | Potency (CP286) | Potency (CP291) | Potency (CP297) | Potency (CP305) | Potency (CP315) | Potency (CP325) | Potency (CP329) | Potency (CP335) | Potency (DFO2036) | Potency (DIV30) | Potency (FAB9) | Potency (JCK) | Potency (DIV14) | Potency (DIV17) | Potency (Dd2) | Potency (GB4) | Potency (ICS) | Potency (ECU) | Potency (HB3) |
| --- | --- | --- | --- | --- | --- | --- | --- | --- | --- | --- | --- | --- | --- | --- | --- | --- | --- | --- | --- | --- |
| CC(C)(C)CC(C)(C)c1ccc(O)cc1 | inactive | inactive | inactive | inactive | inactive | inactive | inactive | inactive | inactive | inactive | inactive | inactive | inactive | – | – | – | – | – | – | – |
| c1ccc2c(c1)Nc1ccccc1S2 | – | – | – | – | – | – | – | – | 8.49 µM (active) | – | – | inactive | inactive | 6.75 µM (active) | 7.57 µM (active) | inactive | 3.79 µM (active) | 12.6 µM (active) | – | – |
| Cc1ccc(S(=O)(=O)N[C@@H](CCCCN)C(=O)CCl)cc1 | inactive | – | – | inactive | – | inactive | – | – | – | – | inactive | inactive | – | – | – | – | – | 12.6 µM (active) | – | – |
| O=c1[nH]c2ccccc2n1CCCN1CCC(n2c(=O)[nH]c3cc(Cl)ccc32)CC1 | – | 11.2 µM (active) | – | 8.49 µM (active) | – | – | inactive | – | 10.7 µM (active) | inactive | 7.57 µM (active) | inactive | – | 5.36 µM (active) | 8.49 µM (active) | – | – | 2.24 µM (active) | 7.94 µM (active) | 10 µM (active) |
| CC(C)(C)NCC(O)c1cc(Cl)c(N)c(Cl)c1 (configuration not stated) | – | inactive | – | – | – | inactive | inactive | inactive | – | inactive | – | inactive | – | 12 µM (active) | 8.49 µM (active) | 12.6 µM (active) | 7.57 µM (active) | 11.2 µM (active) | – | inactive |
| Cc1ccc(-c2nc3ccc(C)cn3c2CC(=O)N(C)C)cc1 | inactive | inactive | inactive | – | inactive | inactive | inactive | inactive | inactive | – | inactive | inactive | inactive | inactive | inactive | inactive | inactive | inactive | inactive | inactive |
| CC(CCc1ccccc1)NC(C)C(O)c1ccc(O)cc1 (configuration not stated) | – | – | – | – | – | inactive | – | – | – | inactive | – | inactive | inactive | 9.53 µM (active) | – | 11.2 µM (active) | – | inactive | inactive | inactive |
| O=[N+]([O-])c1cc([As](=O)(O)O)ccc1O | – | – | 5.1 µM (active) | – | – | – | – | – | 4.55 µM (active) | 3.55 µM (active) | 5.73 µM (active) | 3.55 µM (active) | – | – | – | 3.55 µM (active) | 4.55 µM (active) | 3.16 µM (active) | 3.16 µM (active) | 3.16 µM (active) |
| CC[C@@H](CO)NC(=O)[C@@H]1C=C2c3cccc4[nH]cc(c34)C[C@H]2N(C)C1 | inactive | inactive | inactive | inactive | inactive | inactive | inactive | inactive | – | inactive | inactive | inactive | inactive | inactive | inactive | inactive | inactive | inactive | inactive | inactive |
| NCC1(CC(=O)O)CCCCC1 | inactive | inactive | inactive | inactive | inactive | inactive | inactive | inactive | – | inactive | inactive | inactive | inactive | inactive | inactive | inactive | inactive | inactive | inactive | inactive |
| c1ccc(C2CC2)c(OCC2=NCCN2)c1 | inactive | inactive | inactive | inactive | inactive | inactive | inactive | inactive | inactive | inactive | inactive | inactive | inactive | – | – | – | – | inactive | inactive | inactive |
